# ± gives the standard deviation of the averaged measurements. In all, about 33,000 sequences were measured (“E-score (dimensionless, -0.5 to 0.5)”: median about -0.046, highest 2% from about 0.36 on). Shown is part of a subset that was picked to be rich in the highest values.
# System: T1, SpTbr T-box DNA-binding domain (GST fusion)
# T1 sequence: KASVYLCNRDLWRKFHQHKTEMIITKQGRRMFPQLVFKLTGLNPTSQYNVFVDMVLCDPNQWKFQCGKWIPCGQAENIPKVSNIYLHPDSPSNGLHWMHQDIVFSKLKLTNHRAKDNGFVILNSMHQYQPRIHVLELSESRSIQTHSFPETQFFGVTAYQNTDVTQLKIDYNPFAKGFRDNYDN
# Experiment: PBM E-score of 8-mer (E-score (dimensionless, -0.5 to 0.5)); Tbr is Tbrain of the sea star Patiria miniata (Pm) or the sea urchin Strongylocentrotus purpuratus (Sp); higher = stronger binding preference
# Conditions: the construct has about 5 more residues each side
# Experimental: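 Universal protein-binding microarray (Agilent AMADID 016060, 60-bp probes with a 35-bp variable region) incubated with 200 nM GST-fused Strongylocentrotus purpuratus Tbr T-box DNA-binding domain (residues 362-554) in PBS pH 7.5. Scored for every ungapped 8-mer (given with its reverse complement) as E-score (range -0.5 to 0.5; >0.45 counts as bound) and Z-score of median probe intensity. Two replicate arrays (datasets 1 and 2).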
# 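Further: protein at 200 nM in PBS on universal double-stranded arrays.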
row,Sequence,PBM E-score of 8-mer
1,CTTCACGA,0.167 ± 0.043
2,ATGTCACA,0.3087 ± 0.00058
3,GTCGTCAC,0.337 ± 0.025
4,GGGCGTGA,0.44 ± 0.015
5,CTTCTCTC,0.08 ± 0.04
6,AGTTGACC,-0.106 ± 0.098
7,ACACCTAT,0.4592 ± 0.0012
8,CATGACAC,0.3587 ± 0.0021
9,GGGTGACC,-0.0352 ± 0.046
10,CACCTATG,0.427 ± 0.011
11,ATCTATGC,-0.197 ± 0.03
12,AGTGCTAT,0.243 ± 0.079
13,AGAAGTGA,0.289 ± 0.014
14,ATCGTGAG,0.208 ± 0.0056
15,CAGCTTGG,-0.00698 ± 0.044
16,GACACCCC,0.405 ± 0.026
17,GCGAGAAA,0.342 ± 0.0013
18,GAAGGTAC,-0.239 ± 0.019
19,ATCACAGA,0.102 ± 0.074
20,GGTTGTCA,0.338 ± 0.0013
21,CGTGTCTA,0.135 ± 0.05
22,GACCTCGA,-0.0589 ± 0.014
23,AGTTAGCA,0.284 ± 0.045
24,ATTCACAG,0.395 ± 0.025
25,CGGTGTCA,0.398 ± 0.02

row,Sequence,PBM E-score of 8-mer
1,CAGCGCAG,-0.14 ± 0.069
2,CGTTGACA,0.414 ± 0.0098
3,GCCTGTGA,0.187 ± 0.0033
4,GCCGACAC,0.397 ± 0.0048
5,AACGCATA,0.0089 ± 0.0093
6,CTCTGGGA,0.00265 ± 0.049
7,GGTCTCGA,-0.115 ± 0.014
8,AACCTCGA,-0.0446 ± 0.051
9,AAAAGGTT,-0.0952 ± 0.076
10,AGGTGGTC,-0.117 ± 0.11
11,CTGAGAAC,0.0561 ± 0.038
12,CATGCCCC,-0.219 ± 0.047
13,CCAGCGGA,-0.0913 ± 0.043
14,GCCACTTA,0.244 ± 0.011
15,AAACCGCG,0.0876 ± 0.057
16,AATTCAGC,-0.016 ± 0.024
17,TCTCACCA,0.372 ± 0.011
18,ATGGTGTA,0.127 ± 0.015
19,AGTGACAA,0.397 ± 0.014
20,TACTTGGA,-0.311 ± 0.035
21,GACCACTC,0.0231 ± 0.029
22,GTCCACAC,0.385 ± 0.0075
23,CGAGGTGA,0.418 ± 0.01
24,ACTCTTTG,0.221 ± 0.066
25,CGGTGTGC,0.0403 ± 0.015

row,Sequence,PBM E-score of 8-mer
1,ACACATCG,0.394 ± 0.014
2,GACCTTAC,-0.286 ± 0.0076
3,AACACACC,0.326 ± 0.0067
4,GACCCGTA,-0.0138 ± 0.012
5,AGAGAAAT,-0.0136 ± 0.08
6,CATTAACA,0.329 ± 0.029
7,ACAGCCCT,-0.109 ± 0.054
8,AGGCGACA,0.37 ± 0.013
9,CTCACGCA,0.375 ± 0.022
10,AACCTACG,-0.159 ± 0.083
11,CGGTGTAA,0.216 ± 0.014
12,AGTCTTGG,-0.101 ± 0.011
13,ACACCCTA,0.371 ± 0.01
14,CAAAGGTA,-0.0771 ± 0.04
15,AGACTCTC,-0.0738 ± 0.045
16,CGGGTGAA,-0.3489 ± 0.0032
17,AGTCCATA,-0.295 ± 0.063
18,GCGTTCAC,0.239 ± 0.011
19,CCCTAACC,-0.113 ± 0.029
20,AGCTGTGC,0.214 ± 0.041
21,CTGTTAAC,0.312 ± 0.028
22,ACGTGTAG,0.133 ± 0.068
23,GCACTTCC,0.326 ± 0.017
24,ATCAGGTA,-0.128 ± 0.008
25,ATGGTGTG,0.39 ± 0.023

row,Sequence,PBM E-score of 8-mer
1,AATCTGAT,-0.25 ± 0.015
2,AGGTGGGC,-0.0803 ± 0.021
3,ATGCCAAC,0.124 ± 0.0029
4,AGTGTGAT,0.4721 ± 0.0012
5,CGCTTTAA,-0.169 ± 0.035
6,ATATTGGC,0.12 ± 0.019
7,AGGAAACT,-0.0834 ± 0.015
8,AAAGAGAG,-0.0256 ± 0.025
9,CGTAGCCA,-0.196 ± 0.073
10,ATAGCCGG,-0.203 ± 0.015
11,CCTCACAC,0.4723 ± 0.0005
12,AACCTTAC,0.0738 ± 0.012
13,AGACCATG,-0.0594 ± 0.025
14,AAGTGTTG,0.422 ± 0.02
15,AGTGACAT,0.277 ± 0.056
16,CTCCAAAC,-0.0591 ± 0.11
17,AAGGTGTG,0.4816 ± 0.0018
18,ACACAGTA,0.116 ± 0.02
19,CCTGACAC,0.427 ± 0.01
20,AAGACGAT,-0.0524 ± 0.029
21,CCGCTCTC,-0.00942 ± 0.013
22,ATATAGGC,-0.0504 ± 0.058
23,TCGTATCA,0.129 ± 0.031
24,ACACCTAG,0.444 ± 0.0087
25,CAAGTGTC,0.351 ± 0.012

row,Sequence,PBM E-score of 8-mer
1,ATTTGGCG,0.118 ± 0.03
2,ACCGTCTA,-0.0953 ± 0.012
3,GCACCTAA,0.339 ± 0.04
4,CACCTCGC,0.439 ± 0.012
5,CGGGGTGC,0.233 ± 0.02
6,ATGCTTCG,0.0174 ± 0.071
7,AGGTAGCA,0.0725 ± 0.016
8,ACCTGTAA,0.154 ± 0.021
9,ACCTAGAA,-0.0152 ± 0.079
10,ACAATAGA,-0.149 ± 0.042
11,AGTGTAAA,0.338 ± 0.049
12,CGTGAAAA,0.329 ± 0.069
13,CGCTAACG,0.373 ± 0.0088
14,GAGGTGAA,0.198 ± 0.0028
15,GTAGATAA,-0.151 ± 0.039
16,AAAAGGTA,-0.207 ± 0.011
17,AGTGTTGA,0.351 ± 0.006
18,AAGTGCCC,-0.146 ± 0.044
19,AAAAGTGG,0.118 ± 0.11
20,ATGTGCTG,0.161 ± 0.0054
21,ACGCAAGA,-0.0517 ± 0.024
22,AGTGGCAA,0.305 ± 0.0085
23,GACAACAC,0.385 ± 0.0048
24,GTGTAAAC,0.367 ± 0.02
25,CGCACGTC,0.331 ± 0.013

row,Sequence,PBM E-score of 8-mer
1,ATAGAGTC,-0.206 ± 0.0048
2,CCGAGACG,-0.121 ± 0.015
3,AATCGCAC,0.4074 ± 0.00091
4,GACACGTA,0.29 ± 0.0077
5,AACCTTCA,-0.0641 ± 0.013
6,GAAGTGTC,0.42864 ± 0.00011
7,CGTGAACC,0.353 ± 0.018
8,AACACATC,0.375 ± 0.012
9,ACTGTGAG,0.269 ± 0.031
10,GATACCCC,-0.273 ± 0.041
11,GAACACTA,0.013 ± 0.018
12,GGTGTCAC,0.475 ± 0.0052
13,AGGGTGCA,0.188 ± 0.025
14,GCTTATCC,0.125 ± 0.027
15,CTCGCGAA,0.389 ± 0.012
16,AGATGTCC,-0.309 ± 0.003
17,CCACCTGA,0.148 ± 0.02
18,CCTCGCGA,0.306 ± 0.0057
19,GCGCGAGA,0.3663 ± 0.0029
20,AACGCCTC,0.35 ± 0.0088
21,CGACCCGA,-0.0816 ± 0.051
22,TACGTGAA,0.0338 ± 0.073
23,TATTCGCA,0.369 ± 0.0054
24,AATGTGAT,0.253 ± 0.0037
25,CATCCTGG,-0.0597 ± 0.01

row,Sequence,PBM E-score of 8-mer
1,CTAACTAG,0.0135 ± 0.086
2,ACCAACGA,0.102 ± 0.0046
3,GTGTGGAA,0.3848 ± 0.0012
4,ACTGCGAG,0.17 ± 0.033
5,GCTGATCA,0.179 ± 0.059
6,GTCGCCCA,0.198 ± 0.0069
7,CCCATCGA,-0.2033 ± 0.0016
8,GCTCTGTA,-0.199 ± 0.025
9,AACTAATG,-0.0496 ± 0.012
10,GTTCGCGA,0.389 ± 0.0052
11,GCCACGGC,-0.0294 ± 0.015
12,CACACCAA,0.38 ± 0.017
13,CGCCTTGA,0.159 ± 0.083
14,ATCACGCC,0.403 ± 0.0051
15,ATAGGAGC,-0.181 ± 0.022
16,ATAGCACC,0.387 ± 0.011
17,CCCGACAG,0.0718 ± 0.038
18,GTGTTAGA,0.384 ± 0.0066
19,GATTGTCA,0.248 ± 0.0068
20,CCCGACAA,0.154 ± 0.02
21,CTACTACC,-0.112 ± 0.033
22,AGGCGCGC,0.185 ± 0.039
23,TAGTGAGA,0.209 ± 0.089
